# Measured values reported in PubChem BioAssay (NCATS).
# Results filed as inconclusive are left out. Unmarked numbers belong to inactive results. Active and inactive are the calls of the source. Calls come from the whole dose curve; as a rule, active = well fitted inhibition curve with a large enough effect; inconclusive = small, poorly fitted or top-dose-only effect; inactive = flat fitted curve, though single readings scatter.
# System: CP203
# Experiment: qHTS profiling for inhibitors of Plasmodium falciparum proliferation (AID 504749); note: nearly all actives have a fitted effect of over 60% in size;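 for activity, negative = inhibition: 0% = DMSO vehicle and full inhibition = artemisinin control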
# Conditions: P. falciparum in erythrocytes, SYBR Green DNA, 72 h; series mostly up to 28.7 µM; activity, negative = inhibition: at the top concentration
# Excerpt: NIH National Institute of Allergy and Infectious Diseases [NIAID] NIH Chemical Genomics Center [NCGC] MLPCN Grant: None Assay Provider: Xinzhuan Su, NIAID NCGC Assay Overview: Plasmodium falciparum is a virulent malarial parasite that kills 1-2 million people worldwide each year. Transmitted by mosquitoes, the sporozoite form of the parasite enters the blood stream to infect hepatocytes, where they become merozoites that infect red blood cells (erythrocytes). Within erythrocytes, merozoites begin a […] cycle of growth and division, after which the parasite is released to infect new red blood cells. Gametocytes, which form within erythrocytes as well, circulate in the bloodstream and are ingested by the mosquito, thereby completing the life cycle. To profile malarial isolates for differential chemical responses and to identify inhibitors of malarial growth, an assay that measures P. falciparum growth and replication within erythrocytes was employed. This assay uses a DNA binding fluorescent dye (SYBR Green) to detect parasite DNA following cell lysis. Because mature erythrocytes lack DNA, only Plasmodium-derived DNA is detected.
# NCGC Assay Protocol Summary: The SYBR Green viability assay was adapted from a method described previously (Plouffe et al., 2008). For screening 3 ul culture medium was dispensed into 1536 well black clear bottom plates (Aurora Biotechnologies) using a Multidrop Combi (Thermo Fisher Scientific Inc.), 23 nL compounds in DMSO were added by a pin tool (Kalypsys), and 5 ul of erythrocytes infected with P. falciparum (0.3% parasitemia, 2.5% hematocrit final concentration) were added. The plates were incubated at 37 C in a humidified incubator in 5% CO2 for 72 h, and 2 ul lysis buffer (20 mM Tris HCl, 10 mM EDTA, 0.16% saponin, 1.6% triton X, 10X SYBR Green I supplied as 10,000X […] by Invitrogen) was added to each well. The plates were mixed for 25 sec with gentle shaking and incubated overnight at room temperature in the dark. The following morning, fluorescence intensity at 485(14) nm excitation and 535(25) nm emission wavelengths was measured on an EnVision (Perkin Elmer) plate reader. Plate reads were normalized relative to the control inhibitor (0.29 uM artemisinin) and vehicle (DMSO) wells present on each plate and then corrected by an algorithm using vehicle-only control plates at the beginning and end of the compound plate stack.
# Potency is the fitted concentration of half-maximal effect.
Compound,Potency,"activity, negative = inhibition"
CN1CCN(CCCN2c3ccccc3Sc3ccc(C(F)(F)F)cc32)CC1,15.1 µM (active),
CCCc1nc2c(C)cc(-c3nc4ccccc4n3C)cc2n1Cc1ccc(-c2ccccc2C(=O)O)cc1,,-15.5%
CC(C[N+](C)(C)C)OC(N)=O (stereo not given),,5.23%
CCOC(=O)C1=C[C@@]2(CC)CCCN3CCc4c(n1c1ccccc41)[C@H]32,15.1 µM (active),
Cn1cnc([N+](=O)[O-])c1Sc1ncnc2nc[nH]c12,,-3.77%
NCCc1ccc(O)c(O)c1,,-8.2%
O=c1[nH]cnc2[nH]ncc12,,3.38%
Cc1[nH]c(=O)c(C#N)cc1-c1ccc2nccn2c1,,0.966%
N#Cc1ccc(C(c2ccc(C#N)cc2)n2cncn2)cc1,,-1.93% [at 12.8 µM]
O=C1CCC(N2C(=O)c3ccccc3C2=O)C(=O)N1 (stereo not given),,4.13%
CCCCNc1cc(C(=O)O)cc(S(N)(=O)=O)c1Oc1ccccc1,,-2.99% [at 12.8 µM]
Cc1oncc1C(=O)Nc1ccc(C(F)(F)F)cc1,,-3.42% [at 12.8 µM]
NC[C@H](O)c1ccc(O)c(O)c1,,-5.53%
Clc1cccc(Cl)c1NC1=NCCN1,,6.08%
C1COC(NC(C2CC2)C2CC2)=N1,,0.862%
Nc1nc2ccc(OC(F)(F)F)cc2s1,,-2.4%
Cc1ccccc1C(OCCN(C)C)c1ccccc1 (stereo not given),13.5 µM (active),
Cc1ccc(N(CC2=NCCN2)c2cccc(O)c2)cc1,,-3.42%
Nc1nc2c(ncn2COCCO)c(=O)[nH]1,,-3.47% [at 12.8 µM]
O=C1CCc2cc(OCCCCc3nnnn3C3CCCCC3)ccc2N1,,3.58%

Compound,Potency,"activity, negative = inhibition"
CCOC(=O)C1=C[C@]2(CC)CCCN3CCc4c(n1c1ccccc41)[C@@H]32,16.9 µM (active),
CC(c1cc2ccccc2s1)N(O)C(N)=O (stereo not given),,-2.21%
NNCCc1ccccc1,,-4.97% [at 12.8 µM]
Nc1ccc(S(=O)(=O)Nc2ccnn2-c2ccccc2)cc1,,1.88% [at 12.8 µM]
NCCCC(N)(C(=O)O)C(F)F (stereo not given),,5.23%
CCc1ccc(CCOc2ccc(CC3SC(=O)NC3=O)cc2)nc1 (stereo not given),,-0.396%
CC(C)C[C@H](NC(=O)[C@@H](O)[C@H](N)Cc1ccccc1)C(=O)O,6.01 µM (active),
O=c1n(CCCN2CCN(c3cccc(Cl)c3)CC2)nc2ccccn12,,-7.87% [at 12.8 µM]
O=NN(CCCl)C(=O)NCCCl,,-18.3%
Cc1cn[nH]c1,,-8.68%
CCCc1nn(C)c2c(=O)[nH]c(-c3cc(S(=O)(=O)N4CCN(C)CC4)ccc3OCC)nc12,,-1.84%
Oc1ccc(C2CNCCc3c2cc(O)c(O)c3Cl)cc1 (stereo not given),,1.7%
NC(=O)c1cnccn1,,1.02%
Clc1ccc(Nc2nnc(Cc3ccncc3)c3ccccc23)cc1,,-3.3%
CNC[C@H](O)c1cccc(O)c1,,-2.74%
CC(=O)Oc1ccccc1C(=O)O,,-1.08%
N=c1nc(N2CCCCC2)cc(N)n1O,,2.97%
N[C@@H]1CONC1=O,,1.53%
NC(N)=NC(=O)c1nc(Cl)c(N)nc1N,19 µM (active),
CC(C)NCC(O)COc1ccc(COCCOC(C)C)cc1 (stereo not given),,-1.74%
